# Screens from PubChem.
# POLK inh = qHTS for Inhibitors of Polymerase Kappa; DNA polymerase kappa (Homo sapiens), Q9UBT6; purified Pol kappa, fluorescent DNA synthesis assay, 10 min; Potency, µM (highest dose often 107 µM), for the others: at the highest dose activity, negative = inhibition, most hits filed as inhibitors; actives 0.53% (n = 400,000); AID 588579, 2011; further: on the % scale 0 is the no-effect control and ±100 the full control effect
#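 Readout: fluorescence, taken kinetically at 0 and 10 min. Conditions: 10 nM Pol kappa, 15 min RT compound preincubation, 50 nM substrate final. Controls: enzyme-free buffer wells.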
# Pol iota inh = qHTS for Inhibitors of Polymerase Iota; DNA polymerase iota (Homo sapiens), Q9UNA4; Pol iota fluorescent replication assay, 10 min; Potency, µM (titrated, usually from 115 µM), inactives show top-dose activity, negative = inhibition, actives largely listed as inhibitors; actives 1% (n = 390,000)
# Target sequence (Q9UNA4 whole entry, looked up): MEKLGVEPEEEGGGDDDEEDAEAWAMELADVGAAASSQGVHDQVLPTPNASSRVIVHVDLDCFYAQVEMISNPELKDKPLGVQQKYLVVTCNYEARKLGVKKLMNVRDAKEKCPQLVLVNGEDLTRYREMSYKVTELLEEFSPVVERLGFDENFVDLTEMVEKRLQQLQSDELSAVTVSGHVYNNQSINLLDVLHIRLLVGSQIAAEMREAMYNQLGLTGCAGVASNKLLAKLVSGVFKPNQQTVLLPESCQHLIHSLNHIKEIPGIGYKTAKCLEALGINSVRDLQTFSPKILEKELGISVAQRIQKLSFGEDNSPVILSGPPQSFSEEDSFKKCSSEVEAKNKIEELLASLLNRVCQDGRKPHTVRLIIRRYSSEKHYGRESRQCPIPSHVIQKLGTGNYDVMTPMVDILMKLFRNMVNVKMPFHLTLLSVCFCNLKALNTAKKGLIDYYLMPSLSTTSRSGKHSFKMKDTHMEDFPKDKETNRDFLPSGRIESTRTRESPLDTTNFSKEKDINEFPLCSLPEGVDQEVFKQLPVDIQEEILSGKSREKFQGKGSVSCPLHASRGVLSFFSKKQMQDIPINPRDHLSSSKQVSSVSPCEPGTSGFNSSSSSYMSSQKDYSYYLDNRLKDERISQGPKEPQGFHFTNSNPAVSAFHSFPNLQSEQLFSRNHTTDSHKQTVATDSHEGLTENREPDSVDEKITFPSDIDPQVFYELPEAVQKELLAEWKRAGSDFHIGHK
#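 Pol iota at 10 nM preincubated 15 min with compounds at room temperature; reaction started with fluorescent substrate, 50 nM final. Fluorescence read kinetically at 0 and 10 min; buffer-only wells as negative control.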
# Pol eta inh = qHTS for Inhibitors of Polymerase Eta | DNA polymerase eta (Homo sapiens), Q9Y253 | recombinant Pol eta, fluorescent DNA replication assay | Potency, µM (highest dose often 114 µM), inactives show at the top dose activity change, negative = inhibition, actives largely listed as inhibitors | actives 1.2% (n = 390,000); further: on the % scale 0 is the no-effect control and ±100 the full control effect
#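 Fluorescent replication assay: 50 nM final substrate added after a 15 min room-temperature compound preincubation with 10 nM enzyme. Signal taken at 0 min and again at 10 min.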
# WRN inhibitor = qHTS for Inhibitors of WRN Helicase; WRN helicase unwinding, fluorescent forked duplex, kinetic; Potency, µM (top dose mostly 114 µM), without a hit: at the highest dose activity change, negative = inhibition, most hits filed as inhibitors; actives 0.46% (n = 360,000); further: on the % scale 0 is the no-effect control and ±100 the full control effect; nearly all actives have a fitted effect of over 55% in size
#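 Kinetic red-fluorescence monitoring (525/598 nm) tracks WRN helicase activity after 100 nM fluorophore-quencher forked duplex and 2 mM ATP are added to 20 nM enzyme pretreated 15 min at room temperature with compound.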
# FEN1 inhibitor = qHTS Assay for the Inhibitors of Human Flap endonuclease 1 (FEN1). Recombinant FEN1 flap cleavage, fluorescence, 15 min. actives 0.35% (n = 390,000). AID 588795, 2011. Potency, µM (highest dose often 114 µM), for inactives: at the top dose activity change, negative = inhibition, actives largely listed as inhibitors. P39748; further: on the % scale 0 is the no-effect control and ±100 the full control effect; nearly all actives have a fitted effect of over 65% in size
#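 Compounds are tested as a concentration series against 10 nM FEN1; after a 15 min room-temperature preincubation, 50 nM substrate starts cleavage, with plate reads at 0 and 15 min. Normalized responses are fitted by a Hill equation.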
# Pol beta inh = qHTS Assay for Inhibitors of DNA Polymerase Beta. actives 1.3% (n = 340,000). Potency, µM (doses to about 114 µM), for the others: at the highest dose activity change, negative = inhibition, most hits filed as inhibitors. Pol beta primer extension/strand displacement, fluorescence kinetic. AID 485314, 2010; further: on the % scale 0 is the no-effect control and ±100 the full control effect
#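 Preincubation: enzyme (10 nM) with compound, 15 min, RT. Reaction: substrate added to 50 nM final. Reads: 0 and 10 min. Analysis: normalized, Hill fit.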
# Active calls of the source: *; ? = inconclusive; · = not tested or not shown; ! = not confirmed by another sample; [ ] = remark or other dose. An excerpt weighted towards active compounds, which were near 2.4% of everything screened. The call rests on the fitted dose curve; in most records, active means well fitted curve in the direction sought with a large enough effect; inconclusive means small, poorly fitted or top-dose-only effect, or another doubt; inactive means no such curve, though single readings can be large; an effect the other way counts as inactive or inconclusive. Potency means the concentration at half of the fitted maximal effect.
SMILES,POLK inh,Pol iota inh,Pol eta inh,WRN inhibitor,FEN1 inhibitor,Pol beta inh
CCOC(=O)c1sc(=S)n(-c2ccccc2)c1NC(C)=O,-18%,?,-13%,?,79µM*,-1%
Cc1cc(C)c(S(=O)(=O)ON2C(=O)c3ccccc3C2=O)cc1C,-8%,-4%,-5%,35µM*,-15%,3%
O=C(Nc1ccc(Oc2ccccc2)cc1)C1CCCO1 (configuration not stated),-10%,-13%,10%,-15%,-16%,79µM*
COc1ccccc1N1CCN(C(=O)C(C)CS(=O)(=O)c2ccc3c(c2)NC(=O)CS3)CC1 (configuration not stated),-4%,10%,-9%,-7%,-7%,8.9µM*
O=C(/C=C/c1ccccc1)Nc1cccc(S(=O)(=O)Nc2ccccc2F)c1,-19%,-6%,-9%,40µM*,-18%,-27%
COc1ccc2c(c1)CCc1sc(NC(=O)c3cccc(Br)c3)nc1-2,-13%[60.1 µM],4%,0%,·,-20%,3%
O=c1c(C(c2ccc(Br)cc2)c2c(O)nc3n(c2=O)CCS3)c(O)nc2n1CCS2,-5%,-2%,-16%,?,3%,-11%
CN(C)C1CCC(CC2CCc3ccccc32)CC1 (configuration not stated),-5%,18%,·,·,6%,·
CN(C)c1ncc2nc(-c3cc(F)cc(F)c3)c(=O)n(C[C@H]3CCCO3)c2n1,5%[60.1 µM],·,·,·,·,·
CCOC(=O)c1c(N2C(=O)Nc3cc(Cl)c(Cl)cc3N2O)sc2c1CCCCC2,-26%,-10%,?,?,?,50µM*
Cc1ccc(NC(=O)Cn2nnc(C(=O)NCCc3ccccc3)c2N)cc1C,?,89µM*,-24%,·,15%,?
[O-][n+]1onc2c1CCC(=N/O)/C2=N\Nc1ccccc1,·,·,·,·,·,40µM*
C=C1NN(C(C)C(=O)O)C(=O)N1c1ccc(OCc2ccccc2)cc1 (configuration not stated),2%,14%,·,·,16%,·
COCCCNC(=O)c1ccc2c3c(onc13)-c1ccccc1C2=O,-13%,?,45µM*,22µM*,45µM*,6%
Cc1ccc(S(=O)(=O)NCC(=O)OCc2cc(=O)oc3c(C)c(C)ccc23)cc1C,-22%,10%,-11%,-4%,-14%,·
COc1cccc(OCc2cc(/C=N/Nc3ccc(C(=O)O)cc3)ccc2OC)c1,-13%,8%,50µM*,-21%,-24%,-3%
COc1ccc2nc(N=Nc3ccc(O)c4ccccc34)sc2c1,-28%,-2%,?,-16%,-19%,45µM*
CCc1ccc(OCC(O)CN2CCC(CN3C(=O)c4cccc5cccc(c45)C3=O)CC2)cc1 (configuration not stated),-12%,5%,-14%,-2%,17%,19%
Cc1oc(-c2cccc(Cl)c2)nc1CS(=O)(=O)CC(=O)NC(C)CCc1ccccc1 (configuration not stated),-8%,89µM*,-8%,·,-13%,-6%
CCCCNC(=O)CCC(=O)NNc1nc2ccccc2c2nc(-c3ccccc3)nn12,3%,-6%,6%,-7%,11%,89µM*!
CCn1c(C(=O)NCc2cc(Br)ccc2OC)cc2oc3ccccc3c21,-5%,3%,·,·,1%,-24%
COc1ccc(C(=O)COC(=O)CNC(=O)C2CCCCC2)c(OC)c1,-25%,?,?,-8%,7%,22µM*
COc1cccc2c1C(=O)c1c(O)c3c(c(O)c1C2=O)C[C@@](O)(C(=O)CO)C[C@@H]3OC1C[C@@H](N)[C@H](O)[C@H](C)O1 (some centres not stated),18µM*,·,·,·,·,·
Cc1ccc(NC(=O)CSCC(=O)Nc2ncc3c(n2)CC(c2ccco2)CC3=O)cc1 (configuration not stated),?,28µM*,?,-35%,-9%,?
CCOC(=O)C1=C(C)NC(=O)NC1c1ccco1 (configuration not stated),?,45µM*,79µM*,-35%,-14%,35µM*
SMILES,POLK inh,Pol iota inh,Pol eta inh,WRN inhibitor,FEN1 inhibitor,Pol beta inh
Cc1ccc(CCNC(=O)c2cc3c(s2)-c2c(C)cccc2OC3)cc1,-2%,32%,?,·,7%,3.5µM*
CCOC(=O)c1c(-c2ccco2)csc1NC(=O)COC(=O)c1cnc(C)cn1,?,40µM*,25µM*,-30%,-14%,·
Cc1ccc(-n2nc3c(N4CCC(C(=O)NCCc5ccco5)CC4)nnc(C)c3c2C)cc1,-3%,?,-2%,-15%,-2%,-18%
Cc1cccc(N2CCN(C(=O)CN3C(=O)COc4ccc(S(=O)(=O)N5CCCC5)cc43)CC2C)c1 (configuration not stated),-15%,14%,-11%,·,10%,12%
CCOC(=O)c1sc(N/N=C/c2cc(Br)c(O)c(OC)c2)nc1C,?,?,35µM*,?,-21%,32µM*
C=C(CCC12O[C@H](C(=O)O)[C@@](O)(C(=O)O)[C@](C(=O)O)(O1)[C@H](OC(=O)/C=C/[C@@H](C)C[C@@H](C)CC)[C@H]2O)[C@@H](OC(C)=O)[C@H](C)Cc1ccccc1,3.5µM*,·,·,·,·,·
CCCCc1nc(NCCNC(=O)c2ccco2)c(C#N)c2c1CSC(C)(C)C2,?,?,89µM*,?,-6%,4%
COCCNc1ncnc2ccc(-c3cccc(OC)c3)cc12,11%[60.1 µM],·,·,·,·,·
Cc1ccc(S(=O)(=O)N2CCN(c3nc(-n4c(=O)[nH]c5ccccc54)nc4ccccc34)CC2)cc1,3%,16%,·,·,8%,·
CCOc1ccc2ccccc2c1/C=N/NC(=O)c1ccncc1,-11%,6%,-4%,-3%,-25%,20µM*
Ic1ccc(Nc2nc(NCCN3CCOCC3)nc(N3CCCC3)n2)cc1,-23%,10%,·,·,-27%,·
COc1ccc(C(=O)NCCn2cc(SCc3cc(C)ccc3C)c3ccccc32)cc1,-9%,89µM*,-5%,·,-15%,3%
CCC(C(=O)Nc1ccc(C)c(Cl)c1)n1c(=O)c(-c2ccccc2NC(C)=O)nc2ccccc21 (configuration not stated),3%,-28%,·,·,16%,3%
O=C(N/N=C\C=C\c1ccc([N+](=O)[O-])o1)c1cccs1,79µM*,5µM*,50µM*,-8%[11.6 µM],-34%,32µM*
Cn1c(SCC(=O)Nc2ccc(Br)cn2)nnc1C1CC1,-42%,?,79µM*,-1%,11%,?
C[C@@H]1C(=O)N(S(=O)(=O)c2ccc([N+](=O)[O-])cc2)[C@H]1c1ccccc1,-5%,-24%,·,·,10%,·
CN1C(=O)CC2(C=CC(=O)C=C2OC(=O)c2ccccc2)c2ccccc21 (configuration not stated),-8%,-4%,·,·,7%,·
COc1ccc(NC(=O)C2CCCN2S(=O)(=O)c2ccc3nc(-c4ccccc4)[nH]c3c2)cc1 (configuration not stated),2%,-7%,0%,·,27%,-6%
CC1=NN(c2nc(-c3ccc(Cl)cc3)cs2)C(=O)C1,50µM*,?,45µM*,?,?,35µM*
